From paper PMC7862700, “An all-to-all approach to the identification of sequence-specific readers for epigenetic DNA modifications on cytosine” come the findings set out here.

Holding throughout (assay): DAPPL (digital affinity profiling via proximity ligation, sequencing); 10 mM Tris-HCl pH 7.5, 50 mM NaCl, 1 mM DTT, 4% glycerol, room temperature, 30 min; GST-TFs on glutathione beads, 16-mer random dsDNA library, 0.1% formaldehyde crosslink after washing; high values mean tight binding
One assay addresses T1, FLI1 (Homo sapiens, UniProt Q01543 1-452).
T1 sequence: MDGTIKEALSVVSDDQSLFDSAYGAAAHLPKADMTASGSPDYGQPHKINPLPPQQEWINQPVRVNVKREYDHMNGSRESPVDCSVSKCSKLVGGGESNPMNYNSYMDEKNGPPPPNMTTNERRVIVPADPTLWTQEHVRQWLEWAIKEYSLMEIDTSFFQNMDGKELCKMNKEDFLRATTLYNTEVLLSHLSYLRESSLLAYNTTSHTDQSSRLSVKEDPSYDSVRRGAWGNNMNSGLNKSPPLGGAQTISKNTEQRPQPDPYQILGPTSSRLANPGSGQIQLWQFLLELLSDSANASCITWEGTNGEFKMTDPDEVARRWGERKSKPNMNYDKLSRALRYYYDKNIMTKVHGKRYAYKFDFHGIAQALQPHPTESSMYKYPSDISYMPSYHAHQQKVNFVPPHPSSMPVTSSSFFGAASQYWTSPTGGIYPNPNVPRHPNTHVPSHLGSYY
The note with it: protein: recombinant; tags: N-terminal GST; dsDNA, one strand shown. Summed up: (§1)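 Binding signal is given per hexamer as its read frequency for a factor divided by its frequency in the tag-only sample. GST-fused human transcription factors were expressed in yeast, captured on glutathione beads, barcoded with DNA and pooled with that sample, then incubated with 200 nmole of a 16-mer random double-stranded DNA library in Tris/NaCl/DTT/glycerol buffer for 30 min at room temperature. The pools were then washed, crosslinked, proximity-ligated, amplified by PCR and sequenced on an Illumina NextSeq500.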

A further assay deals with T2, ELK1 (Homo sapiens, UniProt P19419 1-428).
T2 sequence: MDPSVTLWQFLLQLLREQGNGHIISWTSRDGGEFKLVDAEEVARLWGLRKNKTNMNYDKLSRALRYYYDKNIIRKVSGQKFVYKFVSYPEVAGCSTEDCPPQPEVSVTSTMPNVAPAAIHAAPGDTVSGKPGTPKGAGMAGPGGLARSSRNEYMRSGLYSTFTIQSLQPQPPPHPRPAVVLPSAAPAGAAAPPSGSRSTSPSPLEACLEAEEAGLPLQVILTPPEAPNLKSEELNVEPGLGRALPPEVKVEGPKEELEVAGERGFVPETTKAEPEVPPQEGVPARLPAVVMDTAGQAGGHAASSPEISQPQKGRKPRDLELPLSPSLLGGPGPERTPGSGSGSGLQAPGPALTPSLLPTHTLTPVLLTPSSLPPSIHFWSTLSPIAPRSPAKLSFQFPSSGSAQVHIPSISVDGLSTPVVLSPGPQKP
The note with it: protein: recombinant; tags: N-terminal GST; dsDNA, one strand shown. The method, boiled down: as §1

A further assay has as its target T3, GABPA (Homo sapiens, UniProt Q06546 1-454).
T3 sequence: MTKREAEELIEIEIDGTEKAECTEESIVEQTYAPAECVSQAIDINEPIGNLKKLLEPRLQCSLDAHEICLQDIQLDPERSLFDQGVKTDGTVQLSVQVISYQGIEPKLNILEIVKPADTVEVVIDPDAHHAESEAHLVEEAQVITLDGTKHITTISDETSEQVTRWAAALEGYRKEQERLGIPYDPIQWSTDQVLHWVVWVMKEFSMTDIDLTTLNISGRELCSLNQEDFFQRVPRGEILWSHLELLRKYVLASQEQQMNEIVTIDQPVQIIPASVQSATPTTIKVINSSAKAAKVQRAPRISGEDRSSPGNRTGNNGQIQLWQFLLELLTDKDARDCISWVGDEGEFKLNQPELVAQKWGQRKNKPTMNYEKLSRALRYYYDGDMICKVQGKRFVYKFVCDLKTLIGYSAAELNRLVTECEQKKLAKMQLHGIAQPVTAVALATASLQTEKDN
Conditions: protein: recombinant; tags: N-terminal GST; dsDNA, one strand shown. The method, boiled down:
as §1

The next assay addresses T4, ERG (Homo sapiens, UniProt P11308 1-479).
T4 sequence: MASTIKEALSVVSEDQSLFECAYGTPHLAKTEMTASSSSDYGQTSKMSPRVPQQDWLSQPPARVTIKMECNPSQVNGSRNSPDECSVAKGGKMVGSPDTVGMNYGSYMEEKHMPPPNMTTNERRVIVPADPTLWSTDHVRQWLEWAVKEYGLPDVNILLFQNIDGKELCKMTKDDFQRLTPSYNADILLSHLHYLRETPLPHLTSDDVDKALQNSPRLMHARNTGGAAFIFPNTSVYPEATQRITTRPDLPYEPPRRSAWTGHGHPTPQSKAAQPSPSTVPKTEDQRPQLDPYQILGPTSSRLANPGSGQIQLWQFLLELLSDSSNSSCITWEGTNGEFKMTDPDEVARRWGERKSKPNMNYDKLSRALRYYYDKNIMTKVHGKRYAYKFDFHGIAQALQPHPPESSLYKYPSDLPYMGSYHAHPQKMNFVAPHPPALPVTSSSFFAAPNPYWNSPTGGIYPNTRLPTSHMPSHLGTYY
Conditions: protein: recombinant; tags: N-terminal GST; dsDNA, one strand shown. Summed up:
as §1

A further assay concerns the target ELF1 (Homo sapiens, UniProt P32519 1-619). The note with it: protein: recombinant; tags: N-terminal GST; dsDNA, one strand shown. Summed up:
as §1

The target of another assay is T5, EHF (Homo sapiens, UniProt Q9NZC4 1-300).
T5 sequence: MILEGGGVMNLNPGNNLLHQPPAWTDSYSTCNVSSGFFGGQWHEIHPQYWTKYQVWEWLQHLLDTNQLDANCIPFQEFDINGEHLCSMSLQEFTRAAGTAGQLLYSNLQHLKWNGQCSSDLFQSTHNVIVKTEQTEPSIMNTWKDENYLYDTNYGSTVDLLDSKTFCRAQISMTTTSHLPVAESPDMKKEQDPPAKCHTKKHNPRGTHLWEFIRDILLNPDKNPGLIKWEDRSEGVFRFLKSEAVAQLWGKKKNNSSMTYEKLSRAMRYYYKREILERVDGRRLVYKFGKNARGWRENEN
Conditions: protein: recombinant; tags: N-terminal GST; dsDNA, one strand shown. The method, boiled down: as §1

The target in another assay is SPI1 (Homo sapiens, UniProt P17947 1-270). Conditions: protein: recombinant; tags: N-terminal GST; dsDNA, one strand shown. Summed up:
as §1

The next assay concerns the target SPIB (Homo sapiens, UniProt Q01892 1-262). The note with it: protein: recombinant; tags: N-terminal GST; dsDNA, one strand shown. The method, boiled down:
as §1

A further assay deals with T6, ELK3 (Homo sapiens, UniProt P41970 1-407).
T6 sequence: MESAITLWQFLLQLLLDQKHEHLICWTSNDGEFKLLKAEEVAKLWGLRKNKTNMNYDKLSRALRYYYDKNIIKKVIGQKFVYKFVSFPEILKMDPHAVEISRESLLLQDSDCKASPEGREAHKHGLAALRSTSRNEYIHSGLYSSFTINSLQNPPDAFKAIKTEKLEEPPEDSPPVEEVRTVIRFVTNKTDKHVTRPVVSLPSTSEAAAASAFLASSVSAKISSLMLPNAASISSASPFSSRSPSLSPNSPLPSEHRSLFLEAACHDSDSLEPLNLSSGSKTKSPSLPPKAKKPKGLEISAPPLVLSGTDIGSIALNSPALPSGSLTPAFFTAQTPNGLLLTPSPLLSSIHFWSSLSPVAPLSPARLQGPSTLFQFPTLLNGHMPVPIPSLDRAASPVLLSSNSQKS
The note with it: protein: recombinant; tags: N-terminal GST; dsDNA, one strand shown. Summed up: as §1

Another assay concerns the target T7, FEV (Homo sapiens, UniProt Q99581 1-238).
T7 sequence: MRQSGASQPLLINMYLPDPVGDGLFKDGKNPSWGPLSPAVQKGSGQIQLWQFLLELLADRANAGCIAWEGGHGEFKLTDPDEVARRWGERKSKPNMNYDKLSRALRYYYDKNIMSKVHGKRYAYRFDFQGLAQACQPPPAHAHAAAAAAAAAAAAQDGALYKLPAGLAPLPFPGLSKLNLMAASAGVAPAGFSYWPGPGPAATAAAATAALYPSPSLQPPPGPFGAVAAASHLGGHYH
Conditions: protein: recombinant; tags: N-terminal GST; dsDNA, one strand shown. Summed up:
as §1

For another assay, the target named is ETV5 (Homo sapiens, UniProt P41161 1-510). Conditions: protein: recombinant; tags: N-terminal GST; dsDNA, one strand shown. The method, boiled down: as §1
ETV5, sequence (P41161 whole entry): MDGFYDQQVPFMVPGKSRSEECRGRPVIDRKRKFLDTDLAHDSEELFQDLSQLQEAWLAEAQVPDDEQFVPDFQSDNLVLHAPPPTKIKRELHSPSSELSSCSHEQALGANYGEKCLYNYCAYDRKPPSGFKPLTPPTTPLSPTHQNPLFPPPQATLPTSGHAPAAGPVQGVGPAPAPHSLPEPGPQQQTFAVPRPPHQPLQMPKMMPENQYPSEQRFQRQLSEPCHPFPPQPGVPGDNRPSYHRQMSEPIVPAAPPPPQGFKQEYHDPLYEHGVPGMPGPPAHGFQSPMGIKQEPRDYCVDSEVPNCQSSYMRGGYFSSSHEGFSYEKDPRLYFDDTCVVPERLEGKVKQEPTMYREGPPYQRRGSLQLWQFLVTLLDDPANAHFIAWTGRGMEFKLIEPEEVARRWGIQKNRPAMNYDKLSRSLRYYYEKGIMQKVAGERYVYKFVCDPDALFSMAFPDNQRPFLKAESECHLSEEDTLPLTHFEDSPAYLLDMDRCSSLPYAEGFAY
The target in the next assay is HSF1 (Homo sapiens, UniProt Q00613 1-529). The note with it: protein: recombinant; tags: N-terminal GST; chain copies: 3; dsDNA, one strand shown. Summed up: as §1
HSF1, sequence (Q00613 whole entry): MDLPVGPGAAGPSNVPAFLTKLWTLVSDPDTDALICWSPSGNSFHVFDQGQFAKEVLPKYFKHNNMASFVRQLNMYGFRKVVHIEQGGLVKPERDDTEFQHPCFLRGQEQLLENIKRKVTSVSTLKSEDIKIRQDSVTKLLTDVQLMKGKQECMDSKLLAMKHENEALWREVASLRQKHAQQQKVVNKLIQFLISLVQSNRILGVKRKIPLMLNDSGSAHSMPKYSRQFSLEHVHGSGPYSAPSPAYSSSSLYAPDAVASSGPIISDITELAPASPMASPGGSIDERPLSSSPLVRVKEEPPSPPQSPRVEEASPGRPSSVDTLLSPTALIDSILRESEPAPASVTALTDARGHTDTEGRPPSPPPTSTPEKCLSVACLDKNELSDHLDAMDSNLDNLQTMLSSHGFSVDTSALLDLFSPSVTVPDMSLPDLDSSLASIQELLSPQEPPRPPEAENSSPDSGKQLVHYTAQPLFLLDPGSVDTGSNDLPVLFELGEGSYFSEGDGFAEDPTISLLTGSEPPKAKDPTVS
The next assay has as its target ELF4 (Homo sapiens, UniProt Q99607 1-663). Conditions: protein: recombinant; tags: N-terminal GST; dsDNA, one strand shown. Summed up: as §1
In another assay the target is T8, ELK4 (Homo sapiens, UniProt P28324-2 1-405).
T8 sequence: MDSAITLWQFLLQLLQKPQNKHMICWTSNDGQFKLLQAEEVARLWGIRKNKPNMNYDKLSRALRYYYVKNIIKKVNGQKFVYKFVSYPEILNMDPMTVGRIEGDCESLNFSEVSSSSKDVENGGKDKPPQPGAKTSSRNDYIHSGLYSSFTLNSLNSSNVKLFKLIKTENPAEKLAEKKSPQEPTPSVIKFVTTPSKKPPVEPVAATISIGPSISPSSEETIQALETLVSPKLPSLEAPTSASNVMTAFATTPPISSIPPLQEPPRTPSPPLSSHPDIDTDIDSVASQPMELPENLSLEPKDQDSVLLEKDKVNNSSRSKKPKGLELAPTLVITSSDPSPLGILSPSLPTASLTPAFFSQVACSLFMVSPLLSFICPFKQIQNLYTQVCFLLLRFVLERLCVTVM
The note with it: protein: recombinant; tags: N-terminal GST; dsDNA, one strand shown. Summed up: as §1

For the next assay, the target named is T9, ELF3 (Homo sapiens, UniProt P78545 1-371).
T9 sequence: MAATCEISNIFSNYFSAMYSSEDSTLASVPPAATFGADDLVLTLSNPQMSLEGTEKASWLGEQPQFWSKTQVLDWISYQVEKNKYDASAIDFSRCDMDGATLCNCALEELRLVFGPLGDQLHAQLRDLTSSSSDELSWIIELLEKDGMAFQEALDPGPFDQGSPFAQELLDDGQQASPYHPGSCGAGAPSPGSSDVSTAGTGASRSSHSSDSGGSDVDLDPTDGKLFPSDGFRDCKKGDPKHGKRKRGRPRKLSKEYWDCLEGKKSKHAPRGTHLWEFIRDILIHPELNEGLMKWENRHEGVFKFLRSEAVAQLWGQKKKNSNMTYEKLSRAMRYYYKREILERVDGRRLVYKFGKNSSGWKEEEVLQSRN
The note with it: protein: recombinant; tags: N-terminal GST; dsDNA, one strand shown. Summed up: as §1

The next assay has as its target CRX (Homo sapiens, UniProt O43186 1-299). Conditions: protein: recombinant; tags: N-terminal GST; dsDNA, one strand shown. Summed up:
as §1

Another assay has as its target ETV1 (Homo sapiens, UniProt P50549 1-477). The note with it: protein: recombinant; tags: N-terminal GST; dsDNA, one strand shown. Summed up: as §1

SPIB, sequence (Q01892 whole entry): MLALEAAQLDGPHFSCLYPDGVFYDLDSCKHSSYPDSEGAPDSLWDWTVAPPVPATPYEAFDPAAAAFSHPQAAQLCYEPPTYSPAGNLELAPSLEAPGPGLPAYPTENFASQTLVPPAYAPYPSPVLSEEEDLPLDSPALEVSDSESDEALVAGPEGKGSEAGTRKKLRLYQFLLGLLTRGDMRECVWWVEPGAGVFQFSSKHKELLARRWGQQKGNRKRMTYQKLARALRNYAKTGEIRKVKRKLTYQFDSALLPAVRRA
ELF4, sequence (Q99607 whole entry): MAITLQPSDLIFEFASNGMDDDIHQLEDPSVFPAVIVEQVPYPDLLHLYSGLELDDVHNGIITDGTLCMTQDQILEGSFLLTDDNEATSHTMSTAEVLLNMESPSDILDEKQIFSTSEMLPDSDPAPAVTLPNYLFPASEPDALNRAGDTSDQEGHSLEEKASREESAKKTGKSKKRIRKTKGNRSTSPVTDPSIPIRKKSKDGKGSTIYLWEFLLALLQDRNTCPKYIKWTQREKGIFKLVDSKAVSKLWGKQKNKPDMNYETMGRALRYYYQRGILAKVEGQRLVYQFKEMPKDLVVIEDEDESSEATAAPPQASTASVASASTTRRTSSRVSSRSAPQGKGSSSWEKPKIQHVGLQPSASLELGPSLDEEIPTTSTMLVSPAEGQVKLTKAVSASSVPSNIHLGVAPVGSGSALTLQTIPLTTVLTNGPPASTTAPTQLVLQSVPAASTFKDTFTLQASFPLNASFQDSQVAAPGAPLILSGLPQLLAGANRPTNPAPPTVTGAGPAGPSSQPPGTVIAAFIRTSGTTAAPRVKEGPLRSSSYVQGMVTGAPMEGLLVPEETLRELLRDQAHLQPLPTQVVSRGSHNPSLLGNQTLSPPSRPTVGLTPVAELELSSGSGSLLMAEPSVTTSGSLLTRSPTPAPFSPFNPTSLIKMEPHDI
CRX, sequence (O43186 whole entry): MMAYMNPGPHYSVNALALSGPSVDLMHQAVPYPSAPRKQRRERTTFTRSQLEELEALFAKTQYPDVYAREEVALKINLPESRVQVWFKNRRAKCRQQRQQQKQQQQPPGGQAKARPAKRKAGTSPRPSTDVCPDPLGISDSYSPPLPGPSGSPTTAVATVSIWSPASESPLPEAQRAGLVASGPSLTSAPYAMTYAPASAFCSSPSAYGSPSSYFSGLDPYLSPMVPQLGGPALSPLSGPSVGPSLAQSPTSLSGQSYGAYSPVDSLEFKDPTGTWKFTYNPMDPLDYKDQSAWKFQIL
ETV1, sequence (P50549 whole entry): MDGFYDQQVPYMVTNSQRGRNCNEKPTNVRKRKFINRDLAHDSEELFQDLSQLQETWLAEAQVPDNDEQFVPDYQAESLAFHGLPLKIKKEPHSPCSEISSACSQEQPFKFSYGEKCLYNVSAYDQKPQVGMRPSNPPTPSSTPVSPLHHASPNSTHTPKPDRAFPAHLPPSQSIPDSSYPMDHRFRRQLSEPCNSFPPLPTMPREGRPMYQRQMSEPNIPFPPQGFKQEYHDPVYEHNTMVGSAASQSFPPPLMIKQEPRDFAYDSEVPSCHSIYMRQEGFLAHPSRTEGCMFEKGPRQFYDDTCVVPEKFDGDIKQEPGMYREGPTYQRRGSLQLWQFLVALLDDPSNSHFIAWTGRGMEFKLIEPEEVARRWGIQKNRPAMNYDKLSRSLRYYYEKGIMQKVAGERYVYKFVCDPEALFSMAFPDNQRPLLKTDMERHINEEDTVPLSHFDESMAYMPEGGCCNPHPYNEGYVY
ELF1, sequence (P32519 whole entry): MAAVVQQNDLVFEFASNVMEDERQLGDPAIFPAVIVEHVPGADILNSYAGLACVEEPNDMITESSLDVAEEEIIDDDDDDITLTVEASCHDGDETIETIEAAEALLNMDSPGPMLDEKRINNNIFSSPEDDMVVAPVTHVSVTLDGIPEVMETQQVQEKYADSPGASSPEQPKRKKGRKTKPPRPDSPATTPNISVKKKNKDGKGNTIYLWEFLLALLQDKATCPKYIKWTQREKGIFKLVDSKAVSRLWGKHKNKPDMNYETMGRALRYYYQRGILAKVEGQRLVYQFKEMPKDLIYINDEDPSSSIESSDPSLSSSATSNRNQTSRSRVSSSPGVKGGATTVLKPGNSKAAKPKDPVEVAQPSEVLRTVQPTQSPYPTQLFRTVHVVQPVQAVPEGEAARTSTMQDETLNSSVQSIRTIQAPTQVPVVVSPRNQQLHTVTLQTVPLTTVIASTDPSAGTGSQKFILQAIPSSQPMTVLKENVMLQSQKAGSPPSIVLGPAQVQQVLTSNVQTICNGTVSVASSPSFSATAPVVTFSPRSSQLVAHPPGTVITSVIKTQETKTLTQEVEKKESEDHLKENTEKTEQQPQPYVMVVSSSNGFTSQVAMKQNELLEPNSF

Take CGGCTA: the binding signal with FLI1 was 1.16 fold enrichment (6-mer frequency, TF over GST control); in the assay with ELK1, 1.14 fold enrichment (6-mer frequency, TF over GST control); with GABPA it was 1.1 fold enrichment (6-mer frequency, TF over GST control); with ERG, 1.1 fold enrichment (6-mer frequency, TF over GST control); with ELF1, 1.15 fold enrichment (6-mer frequency, TF over GST control); in the assay with EHF, 1.13 fold enrichment (6-mer frequency, TF over GST control). The binding signal was 1.16 fold enrichment (6-mer frequency, TF over GST control) with SPI1; 1.21 fold enrichment (6-mer frequency, TF over GST control) in the assay with SPIB; 1.02 fold enrichment (6-mer frequency, TF over GST control) in the assay with ELK3; 1.23 fold enrichment (6-mer frequency, TF over GST control) with FEV; 1.19 fold enrichment (6-mer frequency, TF over GST control) with ETV5; 1.07 fold enrichment (6-mer frequency, TF over GST control) with HSF1. Besides, the binding signal is 1.07 fold enrichment (6-mer frequency, TF over GST control) in the assay with ELF4; 1.11 fold enrichment (6-mer frequency, TF over GST control) with ELK4; 1.05 fold enrichment (6-mer frequency, TF over GST control) with ELF3; 1.18 fold enrichment (6-mer frequency, TF over GST control) with CRX; 1.2 fold enrichment (6-mer frequency, TF over GST control) with ETV1.
